Measured values reported in PMC8384837, “Expanding the binding specificity for RNA recognition by a PUF domain”.

Columns and labels:
Assay in all cases: yeast three-hybrid, YBZ-1, SC-Leu-His + 0.5 mM 3-AT, 4 days
Details in all cases: tags: N-Gal4 AD-HA kept; label: inside an RPR1-promoter hybrid RNA with tandem MS2 sites; ssRNA
[1] = molecular target: PUM1 PUF domain R2-RQC (Homo sapiens, UniProt Q14671 828-1176, N899R;Y900Q;Q903C)
How it was run: (§1)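 Repeat regions from input (SC-Leu) and selection (SC-Leu-His + 0.5 mM 3-AT) plates were PCR-amplified and Illumina-sequenced after four days of growth. The cells were strain YBZ-1 with a LexA–MS2 coat fusion and a HIS3 reporter, co-expressing Pumilio-1 PUF domain libraries and matching RNA elements from a centromeric plasmid. The interaction score is the log change in variant frequency from input to selection, taken in log2 with a pseudocount of 1 for absent variants.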

[2] = molecular target: PUM1 PUF domain R3-IWR (Homo sapiens, UniProt Q14671 828-1176, C935I;R936W;Q939R)
How it was run: as §1

[3] = molecular target: PUM1 PUF domain R5-RAS (Homo sapiens, UniProt Q14671 828-1176, C1007R;R1008A;Q1011S)
How it was run: as §1

[4] = molecular target: PUM1 PUF domain R3-RIA (Homo sapiens, UniProt Q14671 828-1176, C935R;R936I;Q939A)
How it was run: as §1

[5] = molecular target: PUM1 PUF domain R1-KKS (Homo sapiens, UniProt Q14671 828-1176, S863K;R864K;Q867S)
How it was run: as §1

[6] = molecular target: PUM1 PUF domain R5-RRT (Homo sapiens, UniProt Q14671 828-1176, C1007R;Q1011T)
How it was run: as §1

[7] = molecular target: PUM1 PUF domain R8-NWF (Homo sapiens, UniProt Q14671 828-1176, Y1123W;Q1126F)
How it was run: as §1

[8] = molecular target: PUM1 PUF domain R8-SYK (Homo sapiens, UniProt Q14671 828-1176, N1122S;Q1126K)
How it was run: as §1

[9] = molecular target: PUM1 PUF domain R8-KHN (Homo sapiens, UniProt Q14671 828-1176, N1122K;Y1123H;Q1126N)
How it was run: as §1

[10] = molecular target: PUM1 PUF domain R5-KAN (Homo sapiens, UniProt Q14671 828-1176, C1007K;R1008A;Q1011N)
How it was run: as §1

PUM1 PUF domain R8-KHN, sequence (Q14671 828-1176 N1122K/Y1123H/Q1126N): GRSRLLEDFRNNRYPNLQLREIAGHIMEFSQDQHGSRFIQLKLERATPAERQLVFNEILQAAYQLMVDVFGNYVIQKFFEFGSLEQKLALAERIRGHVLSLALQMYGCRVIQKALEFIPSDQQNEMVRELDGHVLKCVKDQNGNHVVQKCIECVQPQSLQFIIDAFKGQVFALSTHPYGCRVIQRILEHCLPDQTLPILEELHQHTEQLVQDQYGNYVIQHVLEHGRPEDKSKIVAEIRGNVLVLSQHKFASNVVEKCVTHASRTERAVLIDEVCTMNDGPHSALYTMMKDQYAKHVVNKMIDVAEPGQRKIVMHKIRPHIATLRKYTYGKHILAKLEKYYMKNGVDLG
PUM1 PUF domain R5-RRT, sequence (Q14671 828-1176 C1007R/Q1011T): as the sequence (Q14671 828-1176 N1122K/Y1123H/Q1126N) above, with C180R, Q184T, K295N, H296Y, N299Q counted along it
PUM1 PUF domain R3-IWR, sequence (Q14671 828-1176 C935I/R936W/Q939R): as the sequence (Q14671 828-1176 N1122K/Y1123H/Q1126N) above, with C108I, R109W, Q112R, K295N, H296Y, N299Q counted along it
PUM1 PUF domain R5-RAS, sequence (Q14671 828-1176 C1007R/R1008A/Q1011S): as the sequence (Q14671 828-1176 N1122K/Y1123H/Q1126N) above, with C180R, R181A, Q184S, K295N, H296Y, N299Q counted along it
PUM1 PUF domain R1-KKS, sequence (Q14671 828-1176 S863K/R864K/Q867S): as the sequence (Q14671 828-1176 N1122K/Y1123H/Q1126N) above, with S36K, R37K, Q40S, K295N, H296Y, N299Q counted along it
PUM1 PUF domain R3-RIA, sequence (Q14671 828-1176 C935R/R936I/Q939A): as the sequence (Q14671 828-1176 N1122K/Y1123H/Q1126N) above, with C108R, R109I, Q112A, K295N, H296Y, N299Q counted along it
PUM1 PUF domain R8-SYK, sequence (Q14671 828-1176 N1122S/Q1126K): as the sequence (Q14671 828-1176 N1122K/Y1123H/Q1126N) above, with K295S, H296Y, N299K counted along it
PUM1 PUF domain R8-NWF, sequence (Q14671 828-1176 Y1123W/Q1126F): as the sequence (Q14671 828-1176 N1122K/Y1123H/Q1126N) above, with K295N, H296W, N299F counted along it
PUM1 PUF domain R5-KAN, sequence (Q14671 828-1176 C1007K/R1008A/Q1011N): as the sequence (Q14671 828-1176 N1122K/Y1123H/Q1126N) above, with C180K, R181A, Q184N, K295N, H296Y, N299Q counted along it
PUM1 PUF domain R2-RQC, sequence (Q14671 828-1176 N899R/Y900Q/Q903C): as the sequence (Q14671 828-1176 N1122K/Y1123H/Q1126N) above, with N72R, Y73Q, Q76C, K295N, H296Y, N299Q counted along it

For “GGCUAGAACUAGUGGAUCCCCCGGCGCCCGGCGGCUCGAGCCCGGGUAAGUGUAAAGAGUCUGCAUGCCGCCGGGCGCCAUGCCUGCAGGUCGACUCUAGAAAACAUG”, the binding signal [1] was 4.25 log2 enrichment (interaction score).

With “GGCUAGAACUAGUGGAUCCCCCGGCGCCCGGCGGCUCGAGCCCGGGUAAGUGUAAGUAGUCUGCAUGCCGCCGGGCGCCAUGCCUGCAGGUCGACUCUAGAAAACAUG” the binding signal [2] was 4.57 log2 enrichment (interaction score).

With “GGCUAGAACUAGUGGAUCCCCCGGCGCCCGGCGGCUCGAGCCCGGGUAAGUGUUAAUAGUCUGCAUGCCGCCGGGCGCCAUGCCUGCAGGUCGACUCUAGAAAACAUG” the binding signal [3] was 3.24 log2 enrichment (interaction score).

In the case of “GGCUAGAACUAGUGGAUCCCCCGGCGCCCGGCGGCUCGAGCCCGGGUAAGUGUAAUUAGUCUGCAUGCCGCCGGGCGCCAUGCCUGCAGGUCGACUCUAGAAAACAUG”, the binding signal [4] is reported as 3.43 log2 enrichment (interaction score) and the binding signal [2] is reported as 3.7 log2 enrichment (interaction score).

With “GGCUAGAACUAGUGGAUCCCCCGGCGCCCGGCGGCUCGAGCCCGGGUAAGUGUAAAUUGUCUGCAUGCCGCCGGGCGCCAUGCCUGCAGGUCGACUCUAGAAAACAUG” the binding signal [5] was 5.1 log2 enrichment (interaction score).

“GGCUAGAACUAGUGGAUCCCCCGGCGCCCGGCGGCUCGAGCCCGGGUAAGUGUGAAUAGUCUGCAUGCCGCCGGGCGCCAUGCCUGCAGGUCGACUCUAGAAAACAUG” was tested, and the binding signal [6] was 1.02 log2 enrichment (interaction score).

For “GGCUAGAACUAGUGGAUCCCCCGGCGCCCGGCGGCUCGAGCCCGGGUAAGCGUAAAUAGUCUGCAUGCCGCCGGGCGCCAUGCCUGCAGGUCGACUCUAGAAAACAUG”, the binding signal [7] was 2.16 log2 enrichment (interaction score), the binding signal [8] was 4.29 log2 enrichment (interaction score) and the binding signal [9] was 5.43 log2 enrichment (interaction score).

For “GGCUAGAACUAGUGGAUCCCCCGGCGCCCGGCGGCUCGAGCCCGGGUAAGUGUCAAUAGUCUGCAUGCCGCCGGGCGCCAUGCCUGCAGGUCGACUCUAGAAAACAUG”, the binding signal [10] was 5.42 log2 enrichment (interaction score), the binding signal [3] was 3.03 log2 enrichment (interaction score) and the binding signal [6] was 4.59 log2 enrichment (interaction score).

For “GGCUAGAACUAGUGGAUCCCCCGGCGCCCGGCGGCUCGAGCCCGGGUAAGUGUAAAUAGUCUGCAUGCCGCCGGGCGCCAUGCCUGCAGGUCGACUCUAGAAAACAUG”, the binding signal [9] was 2.21 log2 enrichment (interaction score), the binding signal [6] was 0.94 log2 enrichment (interaction score) and the binding signal [2] was 3.61 log2 enrichment (interaction score).

In the case of “GGCUAGAACUAGUGGAUCCCCCGGCGCCCGGCGGCUCGAGCCCGGGUAAGGGUAAAUAGUCUGCAUGCCGCCGGGCGCCAUGCCUGCAGGUCGACUCUAGAAAACAUG”, the binding signal [9] is reported as 2.46 log2 enrichment (interaction score).
